The values that follow come from PubChem BioAssay (EPA / NIEHS).

The AC50 is the concentration at which the activity in the assay is half-maximal.

Active and inactive are the calls of the source. Rule for the calls: active = hit-call score of the fitted dose curve at least 0.9, where 1 is the maximum; inactive = score below 0.9.

Assay [1] in a line: BSK_CASM3C_SRB: Viability Assessment in the BioMAP Diversity Plus: CASM3C Assay (AID 2283050).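 Note: cells exposed to compound for 24 h.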 To be noted: primary human coronary artery smooth muscle cells.
Read-out in assay [2]: Thrombomodulin, THBD (gene 7056)
Description: BSK_CASM3C_Thrombomodulin: BioMAP Diversity Plus: CASM3C Assay for Thrombomodulin Biomarker Activity (AID 2283051).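 Note: thrombomodulin protein level measured by ELISA 24 h after dosing.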 To be noted: primary human coronary artery smooth muscle cells; actives raise or lower the signal.

Read-out in assay [3]: Tissue Factor, F3 (gene 2152)
Description: BSK_CASM3C_TissueFactor: BioMAP Diversity Plus: CASM3C Assay for Tissue Factor Biomarker Activity (AID 2283052).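 Note: cell surface tissue factor protein level read by ELISA.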 To be noted: primary human coronary artery smooth muscle cells; actives raise or lower the signal.

Read-out in assay [4]: Interferon-gamma inducible Protein 10 (IP10), CXCL10 (gene 3627)
The experiment in a line: BSK_hDFCGF_IP10: BioMAP Diversity Plus: hDFCGF Assay for Interferon-gamma inducible Protein 10 (IP10) Biomarker Activity (AID 2283053). The following applies: primary human foreskin fibroblasts; actives raise or lower the signal. The method in brief:
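Cells: human dermal foreskin fibroblasts. Exposure: 24 h post-dosing. Detection: IP-10 ELISA, with values expressed against DMSO controls and fitted in both directions.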

Read-out in assay [5]: Urokinase-type plasminogen activator receptor (uPAR), PLAUR (gene 5329)
Description: BSK_CASM3C_uPAR: BioMAP Diversity Plus: CASM3C Assay for Urokinase-type plasminogen activator receptor (uPAR) Biomarker Activity (AID 2283054).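 Note: cell-surface uPAR protein level quantified by ELISA.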 The following applies: primary human coronary artery smooth muscle cells; actives raise or lower the signal.

Read-out in assay [6]: Vascular cell adhesion molecule 1 (VCAM1), VCAM1 (gene 7412)
Description: BSK_CASM3C_VCAM1: BioMAP Diversity Plus: CASM3C Assay for Vascular cell adhesion molecule 1 (VCAM1) Biomarker Activity (AID 2283055).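 Note: VCAM-1 protein level quantified by ELISA on the cells.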 To be noted: primary human coronary artery smooth muscle cells; actives raise or lower the signal.

Read-out in assay [7]: Collagen III, COL3A1 (gene 1281)
Description: BSK_hDFCGF_CollagenIII: BioMAP Diversity Plus: hDFCGF Assay for Collagen III Biomarker Activity (AID 2283056). The following applies: primary human foreskin fibroblasts; actives raise or lower the signal. Put shortly: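 Cells: human foreskin fibroblasts, primary. Dosing followed by 24 h incubation, then ELISA for collagen III. Both increases and decreases scored relative to DMSO.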

Read-out in assay [8]: Epidermal growth factor receptor (EGFR), EGFR (gene 1956)
Description: BSK_hDFCGF_EGFR: BioMAP Diversity Plus: hDFCGF Assay for Epidermal growth factor receptor (EGFR) Biomarker Activity (AID 2283057). To be noted: primary human foreskin fibroblasts; actives raise or lower the signal. Put shortly:
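Dosing human primary skin fibroblasts, then measuring surface EGFR by ELISA at 24 h, gives the endpoint; gains and losses relative to DMSO were fitted in both directions.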

Read-out in assay [9]: Interleukin-8 (IL8), CXCL8 (gene 3576)
Description: BSK_hDFCGF_IL8: BioMAP Diversity Plus: hDFCGF Assay for Interleukin-8 (IL8) Biomarker Activity (AID 2283058). The following applies: primary human foreskin fibroblasts; actives raise or lower the signal. Put shortly: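 IL-8 levels from compound-treated primary human fibroblasts were read by ELISA at 24 h, with DMSO serving as baseline for bidirectional fitting.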

Read-out in assay [10]: Macrophage colony-stimulating factor (MCSF), CSF1 (gene 1435)
Description: BSK_hDFCGF_MCSF: BioMAP Diversity Plus: hDFCGF Assay for Macrophage colony-stimulating factor (MCSF) Biomarker Activity (AID 2283060). To be noted: primary human foreskin fibroblasts; actives raise or lower the signal. The method in brief:
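M-CSF levels, determined by ELISA, are taken at 24 h after dosing human skin fibroblasts. Responses in either direction are fitted with DMSO serving as the baseline.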

Assay [11] in a line: BSK_hDFCGF_SRB: Viability Assessment in the BioMAP Diversity Plus: hDFCGF Assay (AID 2283061).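 Note: cells exposed to compound for 24 h before the read.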 To be noted: primary human foreskin fibroblasts. Put shortly: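 Cells were dosed with test chemical, cultured 24 h, fixed with 10% TCA, then stained with 0.1% SRB and read at 560 nm. The fibroblasts were human foreskin primary cells, and DMSO served as baseline.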
Read-out in assay [12]: TIMP metallopeptidase inhibitor 1 (TIMP1), TIMP1 (gene 7076)
The experiment in a line: BSK_hDFCGF_TIMP1: BioMAP Diversity Plus: hDFCGF Assay for TIMP metallopeptidase inhibitor 1 (TIMP1) Biomarker Activity (AID 2283062). The following applies: primary human foreskin fibroblasts; actives raise or lower the signal. Put shortly:
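Fibroblasts from human foreskin are treated with test chemical and harvested at 24 h. TIMP-1 is quantified by ELISA, and gain or loss of signal is scored against DMSO.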

Read-out in assay [13]: Monokine induced gamma interferon (MIG), CXCL9 (gene 4283)
The experiment in a line: BSK_hDFCGF_MIG: BioMAP Diversity Plus: hDFCGF Assay for Monokine induced gamma interferon (MIG) Biomarker Activity (AID 2283063). To be noted: primary human foreskin fibroblasts; actives raise or lower the signal. Put shortly:
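MIG signal, determined by ELISA, reflects 24 h chemical exposure of human skin primary fibroblasts. DMSO serves as negative control and baseline.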

Read-out in assay [14]: Matrix Metallopeptidase 1 (MMP1), MMP1 (gene 4312)
Description: BSK_hDFCGF_MMP1: BioMAP Diversity Plus: hDFCGF Assay for Matrix Metallopeptidase 1 (MMP1) Biomarker Activity (AID 2283064). To be noted: primary human foreskin fibroblasts; actives raise or lower the signal. The method in brief:
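Human foreskin fibroblasts exposed to chemical for 24 h; MMP1 detected by ELISA, with DMSO as baseline for bidirectional fitting.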

Read-out in assay [15]: Vascular cell adhesion molecule 1 (VCAM1), VCAM1 (gene 7412)
Description: BSK_hDFCGF_VCAM1: BioMAP Diversity Plus: hDFCGF Assay for Vascular cell adhesion molecule 1 (VCAM1) Biomarker Activity (AID 2283065).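 For AC50: VCAM-1 protein level quantified by ELISA after 24 h chemical exposure.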 To be noted: primary human foreskin fibroblasts; actives raise or lower the signal. Put shortly: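 Cells are dosed, cultured for 24 h, then VCAM-1 is quantified by ELISA; signal increases and decreases are both fitted relative to DMSO.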

Read-out in assay [16]: Plasminogen activator inhibitor-1 (PAI1), SERPINE1 (gene 5054)
The experiment in a line: BSK_hDFCGF_PAI1: BioMAP Diversity Plus: hDFCGF Assay for Plasminogen activator inhibitor-1 (PAI1) Biomarker Activity (AID 2283066). The following applies: primary human foreskin fibroblasts; actives raise or lower the signal. Put shortly: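 Fibroblasts from human foreskin were treated with test chemical. After 24 h, PAI-1 was measured by ELISA. Activity was fitted in both directions relative to DMSO.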

Read-out in assay [17]: Intercellular Adhesion Molecule 1 (ICAM1), ICAM1 (gene 3383)
Description: BSK_KF3CT_ICAM1: BioMAP Diversity Plus: KF3CT Assay for Intercellular Adhesion Molecule 1 (ICAM1) Biomarker Activity (AID 2283067). To be noted: primary human keratinocytes with fibroblasts; actives raise or lower the signal. Put shortly: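 Dose the keratinocyte/fibroblast co-culture, wait 24 h, measure ICAM-1 by ELISA, then fit increases or decreases against DMSO. Cytotoxicity is checked in parallel cultures by SRB total-protein staining.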

Read-out in assay [18]: Interferon-gamma inducible Protein 10 (IP10), CXCL10 (gene 3627)
Description: BSK_KF3CT_IP10: BioMAP Diversity Plus: KF3CT Assay for Interferon-gamma inducible Protein 10 (IP10) Biomarker Activity (AID 2283068). To be noted: primary human keratinocytes with fibroblasts; actives raise or lower the signal. Put shortly: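 In a primary skin co-culture of keratinocytes and fibroblasts, IP-10 is quantified by ELISA at 24 h after dosing. SRB staining of parallel wells monitors overt toxicity. Curves are fitted both directions against DMSO.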

Assay [19] in a line: BSK_KF3CT_SRB: Viability Assessment in the BioMAP Diversity Plus: KF3CT Assay (AID 2283069).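 Note: fitted for both signal gain and loss against DMSO baseline.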 To be noted: primary human keratinocytes with fibroblasts. Put shortly: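 Overt cytotoxicity is assessed as total protein by sulforhodamine B staining in parallel human skin co-cultures at 24 h after dosing. DMSO serves as negative control and baseline.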

`CCCCCCC=O`: the result in assay [1], in [2], in assay [3], in assay [4], in [5] and in assay [6] was inactive. In addition, the outcome in [7], in assay [8], in assay [9], in [10], in assay [11] and in [12] was inactive. For the same compound, the result in assay [13], in assay [14], in [15], in assay [16], in [17] and in [18] was inactive. Besides, the result in [19] was inactive.

With `O=C1CCCCCCCCCCCN1`, the outcome in assay [1], in [2], in [3], in assay [4], in assay [5] and in [6] was inactive. Besides, the result in assay [7], in assay [8], in assay [9], in assay [10], in assay [11] and in [12] was inactive. The outcome in assay [13], in [14], in [15], in assay [16], in assay [17] and in [18] was inactive. Also, in assay [19], the outcome was inactive.

On to `C=CC(=O)OCCCCCCCC(C)C`, for which the outcome in assay [1], in [2], in assay [3], in [4], in assay [5] and in [7] was inactive. Besides, the result in [8], in assay [9], in assay [12], in assay [14], in assay [17] and in [18] was inactive. Also, the outcome in assay [19] was inactive. For the same compound, the AC50 in assay [6] was 20 µM (active); in assay [10], 20 µM (active); in assay [11], 25.6 µM (active); in [13], 20 µM (active); in assay [15], 12.3 µM (active); in assay [16] it was 5.93 µM (active).

`CCCCCCCCC(CO)CCCCCC` (centres undefined): the result in assay [1], in assay [2], in [3], in [4], in [5] and in assay [6] was inactive. The outcome in assay [8], in assay [9], in assay [12], in assay [13], in [14] and in assay [15] was inactive. Also, the outcome in assay [17], in [18] and in assay [19] was inactive. Further, the AC50 was 4.17 µM (active) in assay [7], 4.32 µM (active) in [10], 2 µM (active) in [11] and 3.75 µM (active) in [16].

Consider `c1ccc2sc(SSN3CCOCC3)nc2c1`, for which the AC50 in [1] was 20 µM (active); in assay [3], 10.6 µM (active); in assay [5], 6.71 µM (active); in assay [6], 4.44 µM (active); in assay [8], 7.7 µM (active); in assay [10], 9.39 µM (active). Besides, the AC50 is 7.52 µM (active) in [11]; 10.7 µM (active) in assay [12]; 4.82 µM (active) in [16]; 10.7 µM (active) in assay [17]; 23.8 µM (active) in assay [18]; 10.3 µM (active) in assay [19]. Further, the outcome in assay [2], in assay [4], in assay [7], in assay [9], in assay [13] and in [14] was inactive. In [15], the result was inactive.

Turning to `COc1ccc(C(=O)c2ccccc2)c(O)c1`, the result in [1], in [2], in [4], in assay [5], in assay [6] and in [7] was inactive. Also, the outcome in assay [8], in assay [9], in [10], in [11], in assay [12] and in assay [13] was inactive. The result in assay [14], in [15], in assay [16], in assay [17], in assay [18] and in [19] was inactive. Besides, the AC50 in assay [3] is 20 µM (active).
